The whole screen tested about 5,500 compounds, of which about 2,000 (36%) were called active. About 18% were inconclusive and are not listed. No stated cut-off is given here; in the data, active means normalized growth mostly below about 0.91 (no sharp cut-off); inconclusive means no clear call, values can overlap the other calls; inactive means mostly above about 0.92. This is one part of the list.
Test: chemical genetic growth profiling, strain panel (AID 1159580);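 further: tested at 20 µM; growth read once vehicle control cultures reached saturation at 30 °C; 1 = growth at the plate median or of vehicle wells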
Conditions: S. cerevisiae deletion strains, growth OD
[1] = locus YAL013W, strain DEP1, stronger effect = lower value
[2] = locus YCL061C, strain MRC1, stronger effect = lower value
[3] = locus YGR078C, strain PAC10, stronger effect = lower value
[4] = locus YHR030C, strain SLT2, stronger effect = lower value
[5] = locus YJL095W, strain BCK1, stronger effect = lower value
[6] = locus YJL187C, strain SWE1, stronger effect = lower value
[7] = locus YMR307W, strain GAS1, stronger effect = lower value
[8] = locus YNL322C, strain KRE1, stronger effect = lower value
[9] = locus YPL055C, strain LGE1, stronger effect = lower value
[10] = locus YPL241C, strain CIN2, stronger effect = lower value
[11] = locus YBR229C, strain ROT2, stronger effect = lower value
[12] = locus YDL101C, strain DUN1, stronger effect = lower value
[13] = locus YEL061C, strain CIN8, stronger effect = lower value
[14] = locus YGR229C, strain SMI1, stronger effect = lower value
[15] = locus YJR043C, strain POL32, stronger effect = lower value
[16] = locus YKL190W, strain CNB1, stronger effect = lower value
[17] = locus YLR039C, strain RIC1, stronger effect = lower value
[18] = locus YLR262C, strain YPT6, stronger effect = lower value
[19] = locus YOL006C, strain TOP1, stronger effect = lower value

Measured: normalized growth

Nc1nnc(-c2cccc(Cl)c2Cl)c(N)n1
inactive: [1] 0.995 | locus YAL021C, strain ccr4, stronger effect = lower value 1.01 | locus YAL026C, strain drs2, stronger effect = lower value 1.02 | locus YAL030W, strain snc1, stronger effect = lower value 1.03 | locus YAL040C, strain CLN3, stronger effect = lower value 0.986 | locus YBL061C, strain skt5, stronger effect = lower value 1.02 | locus YBR009C, strain hhf1, stronger effect = lower value 1.03 | locus YBR023C, strain chs3, stronger effect = lower value 1.02 | locus YBR171W, strain sec66, stronger effect = lower value 1.04 | locus YBR231C, strain swc5, stronger effect = lower value 1.03 | locus YBR279W, strain paf1, stronger effect = lower value 1.02 | locus YCL011C, strain gbp2, stronger effect = lower value 1.02 | locus YCL016C, strain dcc1, stronger effect = lower value 1.01 | locus YCL061C, strain MRC1 (second series), stronger effect = lower value 1.01 | [2] 1.02 | locus YCL069W, strain vba3, stronger effect = lower value 1.02 | locus YCR088W, strain abp1, stronger effect = lower value 1.02 | locus YDL005C, strain med2, stronger effect = lower value 1.02 | locus YDL040C, strain nat1, stronger effect = lower value 1.02 | locus YDR001C, strain nth1, stronger effect = lower value 1.02 | locus YDR069C, strain doa4, stronger effect = lower value 1.04 | locus YDR137W, strain rgp1, stronger effect = lower value 1.02 | locus YDR159W, strain sac3, stronger effect = lower value 1.03 | locus YDR195W, strain ref2 1.03 | locus YDR297W, strain sur2, stronger effect = lower value 1.02 | locus YDR334W, strain swr1, stronger effect = lower value 1.02 | locus YDR335W, strain msn5, stronger effect = lower value 1.02 | locus YDR363W, strain ESC2, stronger effect = lower value 0.985 | locus YDR392W, strain spt3, stronger effect = lower value 0.987 | locus YEL003W, strain gim4, stronger effect = lower value 1.02 | locus YEL037C, strain rad23, stronger effect = lower value 1.01 | locus YEL061C, strain CIN8 (second series), stronger effect = lower value 1.02 | locus YER002W, strain NOP16, stronger effect = lower value 0.976 | locus YER015W, strain faa2, stronger effect = lower value 1.03 | locus YER016W, strain bim1, stronger effect = lower value 1.02 | locus YER111C, strain swi4, stronger effect = lower value 1.03 | locus YER155C, strain BEM2 (second series), stronger effect = lower value 1.04 | locus YFR010W, strain ubp6, stronger effect = lower value 1.01 | locus YGL167C, strain pmr1, stronger effect = lower value 1.02 | locus YGL173C, strain kem1, stronger effect = lower value 1.03 | locus YGL227W, strain vid30, stronger effect = lower value 1.03 | locus YGL240W, strain doc1, stronger effect = lower value 1.03 | locus YGL253W, strain hxk2, stronger effect = lower value 1.02 | [3] 1.01 | locus YHR013C, strain ard1, stronger effect = lower value 1.05 | locus YHR027C, strain rpn1, stronger effect = lower value 1.02 | [4] 1 | locus YHR079C, strain IRE1, stronger effect = lower value 0.995 | locus YHR142W, strain chs7, stronger effect = lower value 1.02 | locus YJL092W, strain hpr5, stronger effect = lower value 1.01 | locus YJL095W, strain BCK1 (second series), stronger effect = lower value 1.02 | [5] 0.997 | locus YJL115W, strain asf1, stronger effect = lower value 1.03 | locus YJL129C, strain trk1, stronger effect = lower value 1.04 | locus YJL154C, strain vps35, stronger effect = lower value 1.02 | locus YJL164C, strain tpk1, stronger effect = lower value 1.02 | locus YJL166W, strain qcr8, stronger effect = lower value 1.03 | [6] 1.02 | locus YJR066W, strain TOR1, stronger effect = lower value 0.949 | locus YKL160W, strain elf1, stronger effect = lower value 1.03 | locus YKR026C, strain gcn3, stronger effect = lower value 1 | locus YKR091W, strain srl3, stronger effect = lower value 1.02 | locus YLL001W, strain dnm1, stronger effect = lower value 0.997 | locus YLL026W, stronger effect = lower value 1.02 | locus YLL041C, strain sdh2, stronger effect = lower value 1.02 | locus YLR027C, strain aat2, stronger effect = lower value 1.03 | locus YLR113W, strain HOG1, stronger effect = lower value 0.966 | locus YLR221C, strain rsa3, stronger effect = lower value 1.02 | locus YLR258W, strain gsy2, stronger effect = lower value 1.02 | locus YLR262C, strain YPT6 (second series), stronger effect = lower value 1.02 | locus YLR320W, strain mms22, stronger effect = lower value 1.03 | locus YLR342W, strain FKS1, stronger effect = lower value 1.02 | locus YLR357W, strain rsc2, stronger effect = lower value 1.07 | locus YLR370C, strain arc18, stronger effect = lower value 1.02 | locus YLR384C, strain iki3, stronger effect = lower value 1.02 | locus YML120C, strain ndi1, stronger effect = lower value 0.994 | locus YMR058W, strain fet3, stronger effect = lower value 1.02 | locus YMR125W, strain sto1, stronger effect = lower value 1.05 | locus YMR129W, stronger effect = lower value 1.02 | locus YMR205C, strain PFK2, stronger effect = lower value 1.03 | locus YMR231W, strain pep5, stronger effect = lower value 1.01 | [7] 1.01 | locus YNL071W, strain lat1, stronger effect = lower value 1.01 | locus YNL175C, strain NOP13, stronger effect = lower value 0.986 | locus YNL183C, strain NPR1, stronger effect = lower value 0.949 | locus YNL197C, strain WHI3, stronger effect = lower value 0.991 | locus YNL209W, strain ssb2, stronger effect = lower value 1.02 | locus YNL224C, strain SQS1, stronger effect = lower value 0.981 | locus YNL248C, strain rpa49, stronger effect = lower value 1.02 | locus YNL322C, strain KRE1 (second series), stronger effect = lower value 1.02 | [8] 1.01 | locus YNR049C, strain mso1, stronger effect = lower value 1.03 | locus YOR001W, strain rrp6, stronger effect = lower value 1.02 | locus YOR070C, strain gyp1, stronger effect = lower value 1.02 | locus YOR080W, strain dia2, stronger effect = lower value 1.03 | locus YOR083W, strain WHI5 (second series), stronger effect = lower value 0.992 | locus YOR083W, strain WHI5, stronger effect = lower value 1.01 | locus YOR106W, strain vam3, stronger effect = lower value 1.03 | locus YOR231W, strain MKK1, stronger effect = lower value 1.01 | locus YOR265W, strain rbl2, stronger effect = lower value 1.02 | locus YOR270C, strain vph1, stronger effect = lower value 1.08 | locus YOR290C, strain snf2, stronger effect = lower value 1.04 | locus YPL051W, strain arl3, stronger effect = lower value 1.02 | [9] 0.994 | locus YPL078C, strain atp4, stronger effect = lower value 1.01 | locus YPL106C, strain sse1, stronger effect = lower value 1.02 | locus YPL240C, strain hsp82, stronger effect = lower value 1.02 | [10] 1 | locus YPL256C, strain CLN2, stronger effect = lower value 0.989

CSC(=NCc1cccnc1)NC#N
inactive: [1] 0.991 | [11] 1 | [2] 1 | [12] 1 | locus YDR150W, strain NUM1, stronger effect = lower value 0.997 | [13] 0.993 | [3] 1 | [14] 1 | [4] 1.01 | locus YHR087W, strain rtc3, stronger effect = lower value 1 | [6] 0.994 | [15] 0.986 | locus YJR075W, strain HOC1, stronger effect = lower value 0.998 | [16] 0.998 | [17] 1 | locus YLR058C, strain SHM2 (second series), stronger effect = lower value 0.992 | locus YLR085C, strain ARP6, stronger effect = lower value 1.02 | [18] 1.01 | locus YML094W, strain GIM5, stronger effect = lower value 1.06 | locus YMR219W, strain ESC1, stronger effect = lower value 1 | locus YMR263W, strain SAP30, stronger effect = lower value 0.992 | locus YNL153C, strain GIM3, stronger effect = lower value 1.01 | locus YNL298W, strain CLA4 (second series), stronger effect = lower value 1.01 | [8] 0.998 | locus YNR030W, strain Alg12, stronger effect = lower value 1 | [19] 1.03 | [9] 0.994 | [10] 0.987 | locus YPR135W, strain CTF4, stronger effect = lower value 1.01

COC(=O)C[C@H]1C(C)(C)C(=O)[C@@H]2CC3=C4CC(OC)O[C@@H](c5ccoc5)[C@]4(C)CCC3[C@@]1(C)C2=O (stereo partly specified)
inactive: locus YBR021W, strain FUR4, stronger effect = lower value 1.01 | [11] 0.994 | locus YCL029C, strain bik1, stronger effect = lower value 0.987 | locus YDL035C, strain GPR1, stronger effect = lower value 1.02 | locus YDL074C, strain BRE1, stronger effect = lower value 1.01 | [12] 1.01 | locus YDL134C, strain PPH21, stronger effect = lower value 1 | locus YDL185W, strain tfp1, stronger effect = lower value 1 | locus YDL192W, strain arf1, stronger effect = lower value 1 | locus YDR101C, strain arx1, stronger effect = lower value 0.995 | locus YDR162C, strain NBP2, stronger effect = lower value 1 | locus YDR318W, strain mcm21, stronger effect = lower value 0.998 | locus YDR388W, stronger effect = lower value 0.991 | locus YDR502C, strain sam2, stronger effect = lower value 0.989 | [13] 0.999 | locus YER110C, stronger effect = lower value 0.994 | locus YER155C, strain BEM2, stronger effect = lower value 1.01 | locus YER167W, strain BCK2, stronger effect = lower value 1.01 | locus YGL078C, strain dbp3, stronger effect = lower value 1.01 | locus YGL086W, strain mad1, stronger effect = lower value 0.995 | locus YGL248W, strain PDE1, stronger effect = lower value 1.01 | [3] 1.01 | locus YGR135W, strain pre9, stronger effect = lower value 0.99 | [14] 1.03 | locus YGR252W, strain gcn5, stronger effect = lower value 1.01 | [4] 1 | locus YHR079C, strain IRE1 (second series), stronger effect = lower value 0.996 | locus YHR094C, strain hxt1, stronger effect = lower value 0.993 | locus YHR129C, strain ARP1, stronger effect = lower value 1.01 | locus YHR200W, strain rpn10, stronger effect = lower value 0.997 | locus YIL066C, strain RNR3, stronger effect = lower value 1.01 | locus YIL073C, strain SPO22, stronger effect = lower value 0.995 | locus YIL125W, strain kgd1, stronger effect = lower value 0.998 | locus YIR030C, strain dcg1, stronger effect = lower value 1 | [5] 1.01 | locus YJL134W, strain LCB3, stronger effect = lower value 1.01 | locus YJL168C, strain set2, stronger effect = lower value 0.996 | locus YJL187C, strain SWE1 (second series), stronger effect = lower value 1.01 | [15] 1.02 | locus YKL009W, strain mrt4, stronger effect = lower value 0.984 | locus YKL068W, stronger effect = lower value 1 | locus YKL085W, strain MDH1 (second series), stronger effect = lower value 1 | locus YKL085W, strain MDH1, stronger effect = lower value 1 | [16] 1.01 | locus YKR001C, strain vps1, stronger effect = lower value 1 | [17] 0.969 | locus YLR058C, strain SHM2, stronger effect = lower value 1 | locus YLR102C, strain apc9, stronger effect = lower value 1 | [18] 0.982 | locus YLR268W, strain sec22, stronger effect = lower value 1.01 | locus YLR330W, strain CHS5, stronger effect = lower value 1 | locus YLR342W, strain FKS1 (second series), stronger effect = lower value 0.991 | locus YLR371W, strain rom2, stronger effect = lower value 1 | locus YLR418C, strain cdc73, stronger effect = lower value 0.992 | locus YML016C, strain PPZ1, stronger effect = lower value 1 | locus YML032C, strain rad52, stronger effect = lower value 0.997 | locus YML124C, strain tub3, stronger effect = lower value 1 | locus YMR078C, strain ctf18, stronger effect = lower value 0.99 | locus YMR223W, strain ubp8, stronger effect = lower value 1.01 | [7] 1.03 | locus YNL067W, strain RPL9B, stronger effect = lower value 1.01 | locus YNL233W, strain BNI4, stronger effect = lower value 1.04 | locus YNL250W, strain rad50, stronger effect = lower value 0.986 | locus YNL271C, strain bni1, stronger effect = lower value 1 | locus YNL298W, strain CLA4, stronger effect = lower value 0.984 | locus YNL307C, strain MCK1, stronger effect = lower value 0.985 | locus YNR052C, strain pop2, stronger effect = lower value 1.01 | [19] 1.06 | locus YOL012C, strain htz1 1.32 | locus YOL147C, strain pex11, stronger effect = lower value 0.995 | locus YOR061W, strain CKA2, stronger effect = lower value 0.999 | locus YOR069W, strain VPS5, stronger effect = lower value 1.01 | locus YOR136W, strain idh2, stronger effect = lower value 0.999 | locus YOR144C, strain elg1, stronger effect = lower value 0.988 | locus YOR184W, strain ser1, stronger effect = lower value 1.01 | locus YOR316C, strain cot1, stronger effect = lower value 1 | [9] 1.03 | [10] 1 | locus YPR119W, strain clb2, stronger effect = lower value 1.01 | locus YPR141C, strain kar3, stronger effect = lower value 0.999 | locus YPR163C, strain tif3, stronger effect = lower value 0.996 | locus YPR167C, strain met16, stronger effect = lower value 1 | strain wtn01, stronger effect = lower value 1.01
